Results on 61 compounds are retold here after PubChem BioAssay AID1671202 (University of Kansas High Throughput Screening Laboratory, 2021).

For orientation: inhibition means the change of the read-out against control, counted positive when it falls.

Out of some 190,000 compounds screened, about 6,900 (3.6%) were called active. Cut-off read from the data, not from the text of the source: active = inhibition above about 50%; inactive = the rest. This excerpt belongs to a sample that is enriched for actives.

The target in this experiment is Huntingtin (Homo sapiens) (UniProt P42858). Briefly: mutant huntingtin-calmodulin interaction inhibitors – biochemical, AlphaScreen, primary screen (AID 1671202).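 For inhibition: 0% = both proteins with DMSO and 100% = one protein alone.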 As to conditions: AlphaScreen His-mHTT/GST-CaM binding, luminescence; at 15 µM, stronger effect = higher value. (In general: In Alpha technology, singlet oxygen from a donor bead excites a nearby acceptor bead.)
Chain of Huntingtin (Homo sapiens) (P42858 whole entry, looked up, stated change not applied): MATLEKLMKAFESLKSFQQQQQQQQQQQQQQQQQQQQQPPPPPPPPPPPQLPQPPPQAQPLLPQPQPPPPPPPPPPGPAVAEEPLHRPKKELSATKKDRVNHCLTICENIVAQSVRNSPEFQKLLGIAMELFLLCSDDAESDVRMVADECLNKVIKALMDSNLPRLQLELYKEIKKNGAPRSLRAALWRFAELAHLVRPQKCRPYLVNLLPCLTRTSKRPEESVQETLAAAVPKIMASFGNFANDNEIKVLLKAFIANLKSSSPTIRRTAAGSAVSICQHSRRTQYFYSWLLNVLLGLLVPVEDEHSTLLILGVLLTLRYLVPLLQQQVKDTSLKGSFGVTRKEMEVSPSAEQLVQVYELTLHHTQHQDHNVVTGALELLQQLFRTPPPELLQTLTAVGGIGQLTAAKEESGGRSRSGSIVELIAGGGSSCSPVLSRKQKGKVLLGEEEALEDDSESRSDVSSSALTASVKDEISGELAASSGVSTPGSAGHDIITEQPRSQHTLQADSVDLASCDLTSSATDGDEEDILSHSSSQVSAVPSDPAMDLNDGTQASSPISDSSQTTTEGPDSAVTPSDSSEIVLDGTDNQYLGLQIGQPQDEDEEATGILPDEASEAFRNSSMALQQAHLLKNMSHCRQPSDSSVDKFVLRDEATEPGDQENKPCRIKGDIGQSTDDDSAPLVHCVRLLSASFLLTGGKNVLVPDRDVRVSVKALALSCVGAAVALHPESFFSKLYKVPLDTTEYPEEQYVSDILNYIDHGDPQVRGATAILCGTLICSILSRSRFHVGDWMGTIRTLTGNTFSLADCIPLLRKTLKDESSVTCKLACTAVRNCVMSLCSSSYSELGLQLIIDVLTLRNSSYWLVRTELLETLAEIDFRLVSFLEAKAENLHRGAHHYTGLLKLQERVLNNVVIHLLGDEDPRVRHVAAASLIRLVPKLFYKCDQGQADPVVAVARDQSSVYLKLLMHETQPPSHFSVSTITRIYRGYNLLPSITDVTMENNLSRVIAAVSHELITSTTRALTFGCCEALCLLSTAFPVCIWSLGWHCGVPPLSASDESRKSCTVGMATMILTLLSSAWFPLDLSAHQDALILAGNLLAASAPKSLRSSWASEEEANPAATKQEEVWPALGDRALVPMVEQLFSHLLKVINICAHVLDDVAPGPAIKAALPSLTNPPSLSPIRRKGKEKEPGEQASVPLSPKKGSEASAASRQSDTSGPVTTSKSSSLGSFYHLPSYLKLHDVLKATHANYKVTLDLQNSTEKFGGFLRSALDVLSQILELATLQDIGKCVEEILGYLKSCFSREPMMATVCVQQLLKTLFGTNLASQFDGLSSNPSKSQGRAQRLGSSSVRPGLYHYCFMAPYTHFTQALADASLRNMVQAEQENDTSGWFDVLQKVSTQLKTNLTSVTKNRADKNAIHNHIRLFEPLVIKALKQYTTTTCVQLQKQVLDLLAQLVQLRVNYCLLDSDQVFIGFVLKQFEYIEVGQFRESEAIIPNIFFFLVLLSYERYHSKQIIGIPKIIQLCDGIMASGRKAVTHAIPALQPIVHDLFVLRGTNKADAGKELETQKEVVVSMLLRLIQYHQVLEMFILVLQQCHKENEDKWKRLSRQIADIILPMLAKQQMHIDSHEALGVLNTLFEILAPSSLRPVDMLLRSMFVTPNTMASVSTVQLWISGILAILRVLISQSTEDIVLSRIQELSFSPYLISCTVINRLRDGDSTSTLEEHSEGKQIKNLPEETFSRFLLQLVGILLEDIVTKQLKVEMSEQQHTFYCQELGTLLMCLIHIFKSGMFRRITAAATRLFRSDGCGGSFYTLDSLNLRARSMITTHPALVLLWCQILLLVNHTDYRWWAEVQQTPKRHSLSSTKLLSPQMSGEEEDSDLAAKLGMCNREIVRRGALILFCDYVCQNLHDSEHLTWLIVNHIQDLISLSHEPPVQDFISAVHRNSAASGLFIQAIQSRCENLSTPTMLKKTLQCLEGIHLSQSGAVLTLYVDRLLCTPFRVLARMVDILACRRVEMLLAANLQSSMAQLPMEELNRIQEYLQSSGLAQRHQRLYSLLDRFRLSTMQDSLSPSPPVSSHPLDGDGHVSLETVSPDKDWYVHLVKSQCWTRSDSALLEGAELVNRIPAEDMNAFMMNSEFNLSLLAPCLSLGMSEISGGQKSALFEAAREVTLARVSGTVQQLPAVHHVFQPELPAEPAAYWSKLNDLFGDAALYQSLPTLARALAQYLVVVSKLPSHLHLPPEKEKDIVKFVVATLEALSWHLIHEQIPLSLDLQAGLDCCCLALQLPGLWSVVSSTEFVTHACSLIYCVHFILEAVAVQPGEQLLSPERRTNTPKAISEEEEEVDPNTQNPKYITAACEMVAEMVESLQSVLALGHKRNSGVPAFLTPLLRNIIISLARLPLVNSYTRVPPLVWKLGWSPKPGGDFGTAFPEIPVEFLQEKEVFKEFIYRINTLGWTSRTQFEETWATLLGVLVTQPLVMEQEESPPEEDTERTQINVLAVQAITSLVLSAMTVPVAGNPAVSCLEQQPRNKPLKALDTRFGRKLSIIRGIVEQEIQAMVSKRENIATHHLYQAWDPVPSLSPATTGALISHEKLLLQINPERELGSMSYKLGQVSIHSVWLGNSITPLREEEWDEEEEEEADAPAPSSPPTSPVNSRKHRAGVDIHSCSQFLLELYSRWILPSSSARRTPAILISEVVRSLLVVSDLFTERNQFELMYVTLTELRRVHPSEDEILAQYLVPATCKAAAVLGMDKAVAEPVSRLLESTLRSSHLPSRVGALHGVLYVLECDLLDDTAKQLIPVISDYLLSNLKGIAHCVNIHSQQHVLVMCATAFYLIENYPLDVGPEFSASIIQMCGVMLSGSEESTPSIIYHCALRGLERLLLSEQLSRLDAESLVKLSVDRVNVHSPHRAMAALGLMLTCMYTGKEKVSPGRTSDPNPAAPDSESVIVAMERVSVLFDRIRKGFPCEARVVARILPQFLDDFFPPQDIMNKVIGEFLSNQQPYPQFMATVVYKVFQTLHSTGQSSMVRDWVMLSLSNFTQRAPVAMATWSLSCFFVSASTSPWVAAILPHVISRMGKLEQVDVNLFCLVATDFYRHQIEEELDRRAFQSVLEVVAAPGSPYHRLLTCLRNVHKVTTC
As for `O=C(Cc1csc(NC(=O)C2CCCC2)n1)Nc1ccc2c(c1)Cc1ccccc1-2`, the inhibition is -7.6% (inactive).
Then `Cc1n[nH]c(=O)nc1N/N=C/c1cccs1`, with “active”.
The figure for `CC(C)OCCCNC(=O)CN1C(=O)/C(=C/c2cccc(Cl)c2)Sc2ccccc21` is 9% (inactive); for `Cc1ccc(CNC(=O)C2(C)CCCN(C(=O)CC(C)C)C2)cc1` (stereo unspecified) it is -7.13% (inactive).
For `CCOc1cccc(C(=O)Nc2ccc(-c3nc4ncccc4o3)cc2)c1`, the inhibition was -4% (inactive).
As to `Cc1cc2c(N3CCC(C(=O)Nc4cccc(F)c4)CC3)nccc2s1`, the inhibition was 45.2% (inactive).
Then `CC(=O)Nc1cccc(N=Cc2ccc(Cl)cc2Cl)c1`, with -2% (inactive); and `CN(C)C(=O)C1CCN(c2nc3ccc(-c4cccc(F)c4)nc3s2)CC1`, with 0.2% (inactive); and `O=[N+]([O-])c1ccc(C=Nc2ccc(N=Cc3ccc([N+](=O)[O-])cc3)cc2)cc1`, with 4% (inactive).
The figure for `O=C(CSc1nnnn1-c1cccc2ccccc12)Nc1ccccc1Cl` is -8.1% (inactive).
Consider `Cc1ccc(C(=O)N2CCC(n3cnnc3-c3ccccc3)C2)cn1` (stereo unspecified), for which the inhibition is -1.7% (inactive).
The figure for `CCCc1ccc(OCC(O)CN2CCN(C(=O)OCC)CC2)cc1` (stereo unspecified) is 24.7% (inactive); for `CCOc1ccccc1C(=O)Nc1nn(C)c2c1C(c1cccs1)CC(=O)N2` (stereo unspecified) it is 100% (active).
Consider `COc1ccc(OC)c(-c2cc(C(=O)Nc3nc4c(s3)CCCC4)n(C)n2)c1`, for which the inhibition is 16.3% (inactive).
The figure for `COCCN=C1Nc2ccccc2NC12CCCN(C(=O)c1cccc(Cl)c1)C2` (stereo unspecified) is 65.7% (active); for `CC(C)n1c(C2CCN(C(=O)C3(c4ccccc4)CC3)C2)nc2ccncc21` (stereo unspecified) it is 1.58% (inactive).
Take `CSC1=N/C(=C\c2ccc3c(c2)OCO3)C(=O)S1`: the inhibition is -2% (inactive).
For the compound `COc1ccc(CC(=O)Nc2nnc(C3CC(=O)N(c4ccc(Cl)cc4)C3)o2)cc1` (stereo unspecified), the inhibition was 22.1% (inactive).
As to `O=C(CSc1nnc(-c2ccco2)n1-c1ccccc1)Nc1ccc(F)cc1`, the inhibition is 11.2% (inactive).
The figure for `CCC1CO/C(=C(\C(=C(Cl)Cl)N2CCOCC2)[N+](=O)[O-])N1` (stereo unspecified) is -5% (inactive); for `Cc1ccccc1-n1nc2c(c1NC(=O)/C=C/c1ccco1)CSC2` it is 98% (active).
The figure for `CC(C)Nc1nc(-c2ccccc2O)nc2ccccc12` is -13.2% (inactive); for `CCOc1ccccc1NC(=O)Nc1ccc2c(c1)CN(C(=O)c1ccco1)CC2` it is 28.9% (inactive).
The figure for `Cc1ccc(F)cc1NC(=O)CSc1nnc(-c2ccco2)c(-c2ccco2)n1` is 86% (active); for `CC1(C)C2CCC1(C)C(OCC(O)CN1CCOCC1)C2` (stereo unspecified) it is 2.6% (inactive); for `O=C(NC1CC1)C1CCN(c2nc3ccc(-c4ccccc4)nc3s2)CC1` it is 0.8% (inactive).
Consider `O=C(NCc1ccco1)Nc1c[nH]c2ccccc12`, for which the inhibition was 3% (inactive).
Take `CN1CCCN(C(=O)C2COC3(CCCCC3)N2C(=O)c2ccccc2)CC1` (stereo unspecified): the inhibition is 1.3% (inactive).
Consider `COc1ccc(/C=C/C(=O)Nc2c3c(nn2-c2ccccc2C)CSC3)cc1OC`, for which the inhibition was 29% (inactive).
Then `O=C(c1cccnc1)N1CCCC1c1nc(-c2cccc(C(F)(F)F)c2)no1` (stereo unspecified), with 27.6% (inactive).
The figure for `CC(NC(=O)C1CCN(c2nccn3nc(-c4ccccc4)cc23)CC1)c1ccc(F)cc1` (stereo unspecified) is -3.07% (inactive).
On to `CCOc1ccc(C2CC(c3ccc(Cl)cc3)Nc3nnnn32)cc1OC` (stereo unspecified), for which the inhibition was 38% (inactive).
Then `COc1cccc(C(=O)N(CC#N)CC#N)c1`, with 4.4% (inactive); and `Cc1ccc(C(=O)N2CCC(CCNS(=O)(=O)Cc3ccccc3)CC2)cc1`, with 44.2% (inactive); and `Cc1cc(O)c2c(=O)c(-c3csc(C)n3)c(C(F)(F)F)oc2c1`, with 1% (inactive).
As to `O=C(c1ccc([N+](=O)[O-])cc1)N1CCN(c2cccc(Cl)c2)CC1`, the inhibition is 13.1% (inactive).
The figure for `CCNc1cc(N2CCC(CCC(=O)NCC(C)C)CC2)ncn1` is 0.14% (inactive).
The figure for `Cc1nc(-c2ccccc2)oc1CC(=O)NCCN1CCCCCC1` is 100% (active); for `CCOc1ccc(NC(=O)N2CC(C)Oc3ccc(C)cc32)cc1` (stereo unspecified) it is 1.01% (inactive).
As for `COCc1noc(C2CCCCN2CC(=O)NCc2cccs2)n1` (stereo unspecified), the inhibition is 0.04% (inactive).
For `O=C(CSc1nccn1-c1ccccc1)Nc1ccccc1C(F)(F)F`, the inhibition was 18% (inactive).
Then `Cc1ccc(C2NC(=O)c3c(sc4c3CCCC4)N2)c(O)c1` (stereo unspecified), with 78% (active); and `COc1ccc(CNc2nccs2)cc1`, with 5.7% (inactive).
Consider `CCOc1cc(/C=C2\C(=O)NN(c3cccc(Cl)c3)C2=O)ccc1O`, for which the inhibition was 8% (inactive).
Regarding `O=C1C[C@H]2C=CCc3cccc(c32)CN1Cc1ccccc1`, the inhibition is 100% (active).
With `c1ccc(Nc2nc(-c3ccncc3)cs2)nc1`, the inhibition was 18% (inactive).
The figure for `Cc1cccc(NC(=O)c2cc(F)ccc2F)n1` is -3% (inactive).
With `COc1ccc(OC)c(Nc2nc(CC(=O)Nc3nc4ccccc4s3)cs2)c1`, the inhibition is 54.7% (active).
Take `CC(=O)N1CCN(c2nc3c(s2)CC(C(=O)NCCCN2CCC(C)CC2)CC3)CC1` (stereo unspecified): the inhibition is 4.75% (inactive).
As to `COc1ccc(CN2CCc3nc(Nc4ccc5c(c4)OCCO5)ncc3C2)cc1`, the inhibition was 55.6% (active).
On to `CC1=C/C(=N\Oc2ccc3noc4c3c2C(=O)c2ccccc2-4)C(C(C)C)=CC1=O`, for which the inhibition result is “active”.
The figure for `COc1cccc2cc(-c3cc(=O)oc4cc5c(cc34)CCCC5)oc12` is -2.8% (inactive); for `CC(C)(C)c1ccc(C(=O)Nc2nc3ccc(S(C)(=O)=O)cc3s2)cc1` it is -2% (inactive).
Then `Cc1ccc2c(c1)CCN1C(=O)CN(S(=O)(=O)c3cccc(Cl)c3C)CC21` (stereo unspecified), with 61.2% (active); and `Cc1cccc(C2C3=C(CCCC3=O)N=C3c4ccccc4C(=O)C32)c1` (stereo unspecified), with 8% (inactive); and `Cc1ccccc1N1CCN(C/C=C/c2ccccc2[N+](=O)[O-])CC1`, with 35.9% (inactive).
`CCn1c(SCC(=O)Nc2ccc(Br)cc2)nnc1-c1cc(OC)cc(OC)c1`: the inhibition was 4.9% (inactive).
`COc1cc(/C=C2/C(=O)N(c3ccc(C(=O)O)cc3)N=C2C)ccc1O`: the inhibition is 13% (inactive).
Then `CCOc1cccc2cc(C(=O)Nc3nnc(-c4csc(C)n4)o3)oc12`, with 54.6% (active); and `COc1ccc(NC(=O)c2cc(S(=O)(=O)NCCc3ccc(Cl)cc3)ccc2F)cc1`, with 20% (inactive); and `NS(=O)(=O)c1ccc(Nc2nc(-c3ccccc3)cs2)cc1`, with 21% (inactive).
